# This is a sample that favours compounds with a hit; in the whole collection about 2.9% have one here.
# Peg3 promoter: Peg3 promoter-driven luciferase inhibitors, primary screen, cell-based, HeLa, luciferase luminescence. actives 1.7% (n = 360,000). HeLa PEG-Prom luciferase reporter, overnight. AID 588405, 2011. inhibition, % at 20 µM;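 active means inhibition of at least 50% at 20 µM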
# EBV LMP1 NFkB: EBV LMP1-driven NF-kappaB luciferase reporter inhibitors, primary screen, cell-based, luminescence, single point | LMP1-induced NF-kappaB luciferase reporter cells | inhibition, % at 12.5 µM | actives 0.69% (n = 350,000) | AID 504558, 2011; in the data active means inhibition above about 41%
# CF NFkB block: inhibitors of PAF-induced NF-kB signaling, primary screen, cell-based, GFP fluorescence, uHTS; KKLEB NF-kB-GFP reporter, GFP fluorescence overnight; actives 0.86% (n = 360,000); inhibition, % at 5 µM;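 active means at least 50% inhibition at 5 µM, scaled per plate between neutral and stimulator controls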;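 further: PAF is a Pseudomonas aeruginosa culture filtrate used as stimulus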
# KKLEB tox: cytotoxicity in KKLEB CF airway cells, primary screen, cytotoxicity control for CF NF-kB inhibitor project, cell-based, uHTS, fluorescence assay plates; KKLEB CF airway cells viability, ATPlite luminescence, overnight; hits give low values; cells stimulated with P. aeruginosa culture filtrate; activity change (cytotoxicity), % at 5 µM; actives 0.36% (n = 360,000); AID 602141, 2011;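 active means corrected activity change at or below -50% at 5 µM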
# Shn3 inh set2: reduction of Shn3 3'UTR firefly luciferase signal, primary screen, Schnurri-3 inhibitor project, cell-based, Clone20 osteoblasts, set 2; Clone20 osteoblast Shn3 3'UTR firefly luciferase, 24 h; inhibition, % at 12.5 µM; AID 588674, 2011; actives 0.52% (n = 360,000);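 active means mean inhibition of at least 75% with every replicate also reaching 75%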
# TRPM1 prom inh: inhibitors of MITF-dependent TRPM1 promoter reporter, primary screen, cell-based, SK-MEL-5, single point, luciferase; AID 488899, 2010; SK-MEL-5 TRPM1 promoter luciferase, 24 h; actives 0.83% (n = 330,000); inhibition, % at 12.5 µM;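 active means mean inhibition across replicates of 60% or more, whatever share of single replicates reaches that level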
# CF NFkB conf: inhibitors of PAF-induced NF-kB signaling, retest, confirmation, cell-based, GFP fluorescence, single concentration; inhibition, % at 5 µM; KKLEB CF airway cells, overnight; shares compounds with CF NFkB block; AID 602472, 2012; actives 64% (n = 1,300); in the data active means inhibition above about 40%;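 further: stimulus PAF is a Pseudomonas aeruginosa filtrate and not platelet activating factor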
# Numbers stand for hits; – = inactive; · = not tested or not shown.
SMILES,Peg3 promoter,EBV LMP1 NFkB,CF NFkB block,KKLEB tox,Shn3 inh set2,TRPM1 prom inh,CF NFkB conf
C[C@@H](C(=O)OCC(=O)c1ccc(F)c(F)c1)N1C(=O)C2CCCCC2C1=O (some centres undefined),–,–,–,–,–,–,·
CCOc1cc2c(cc1O)C(=NO)CC1C2CCC2(C)C(O)CCC12 (centres undefined),–,–,52,–,–,–,75
CCN(CC)C(=O)c1cccc(-c2csc(C(O)c3cccc(OC)c3)n2)c1 (centres undefined),–,·,–,–,–,·,·
COCOc1ccc(/C=C/C(=O)c2c(O)cc(OCOC)cc2OCOC)cc1,–,·,51.9,–,–,·,–
Cc1ccc(C)c(S(=O)(=O)N(C(=O)c2ccncc2)c2ccc(OC(=O)c3ccncc3)cc2)c1,–,–,69,–,–,–,85
CC(C)(CC1(C)NC(=O)NC1=O)OCc1ccccc1 (centres undefined),–,–,–,–,–,–,·
CC(=O)Nc1ccc(-c2noc(-c3csc([C@@H]4C[C@H](O)[C@@H](CO)O4)n3)n2)cc1,–,·,–,–,–,·,·
CN(C)CCCN(C(=O)c1cccs1)c1nc2cc3c(cc2s1)OCO3,–,–,–,–,–,–,·
CCN(CC)CCN(C(=O)CCS(=O)(=O)c1ccccc1)c1nc2cc3c(cc2s1)OCO3,–,–,53,–,–,–,–
COC(=O)C1=C(C)NC(C)=C(C(=O)OCC(C)C)C1c1ccccc1[N+](=O)[O-] (centres undefined),–,91,83,–,–,–,58
CS(=O)(=O)c1ccc(C(=O)OCC(=O)Nc2cccnc2Cl)cc1[N+](=O)[O-],–,–,90,–,94,–,–
Oc1ccc(Nc2ncnc3scc(-c4ccccc4)c23)cc1,–,–,61,–,–,–,78
O=C(C(=O)N1CCCC1)c1c[nH]c2ccccc12,–,–,–,–,–,–,·
COc1ccc2ccccc2c1C=NN1CCCCC1,–,–,–,–,–,·,·
CSc1ccc(/C=C(\C#N)C(=O)NC2CCCCC2C)cc1 (centres undefined),–,–,53,–,–,–,–
C=CCOc1ccccc1C(=O)/C=C1/C(=O)Nc2ccccc21,76,–,92,–,–,–,–
Cc1nnc(NC(=O)CSc2nc3c(c(=O)n2CCc2ccccc2)SC(C)C3)s1 (centres undefined),–,–,–,–,–,·,·
Cc1ccc(CNS(=O)(=O)c2ccc(Cl)s2)cc1,–,–,–,–,–,·,·
C=CC[C@]12CC=CC(=O)[C@@]1(O)O[C@H](c1ccc(OC)c(OC)c1)[C@H]2C,–,–,62.2,–,–,62.3,57.9
Cc1c(O)ccc2c(-c3ccccc3)cc(=O)oc12,–,–,75,–,–,–,95
Cc1ccc(C(=O)COC(=O)c2cc(Cl)ccc2O)cc1[N+](=O)[O-],–,–,52,–,–,–,47
COc1ccc(-c2cc(C#N)nc(Oc3ccc(Cl)cc3)n2)cc1,–,–,–,–,–,–,·
CS(=O)(=O)c1ccc(C(=O)OCc2nnc(-c3ccccc3)o2)cc1[N+](=O)[O-],109,–,76,–,–,–,–
COc1ccc(-c2csc(NC(C)=O)n2)cc1OC,–,–,–,–,–,–,·
COc1cc(NC(=O)c2cc3ccccc3cc2OC)ccc1NC(=O)c1cccs1,–,–,59,–,–,–,102
SMILES,Peg3 promoter,EBV LMP1 NFkB,CF NFkB block,KKLEB tox,Shn3 inh set2,TRPM1 prom inh,CF NFkB conf
C=C1C[C@@]23CCC4[C@@](C)(CCC[C@@]4(C)C(=O)OC)C2CC[C@]1(OC(C)=O)C3 (some centres undefined),–,–,51,–,–,–,–
COc1ccc(-c2csc3ncnc(NCCN4CCOCC4)c23)cc1,–,46,56,–,–,–,82
Nc1nc(/C=C/c2cccnc2)nc(-c2ccccc2O)n1,–,–,91.1,–,–,–,74.6
C[C@@]12CCC=C[C@H]1[C@H](c1ccc(C(F)(F)F)cc1)N(Cc1ccccc1)C2=O,–,–,58,–,–,–,–
CN(C)NC1=CC(=[N+]2CCCC2)CC(C)(C)C1,–,–,–,–,–,–,·
CC(=O)c1cccc(NC(=O)COC(=O)c2ccc(S(C)(=O)=O)c([N+](=O)[O-])c2)c1,–,–,63,–,–,–,43
CCc1ccc(S(=O)(=O)NCc2ccc(C(=O)NCCN(Cc3ccccc3)C(C)C)cc2)cc1,–,·,–,–,–,·,·
COc1ccc(Cl)cc1NC(=O)CN(C)C(=O)c1cc(-c2ccncc2)nc2ccccc12,–,–,61,–,–,–,–
Cc1ccccc1Cn1ccc(NC(=O)c2nn(C)cc2[N+](=O)[O-])n1,–,–,60,–,–,–,–
CCOC(=O)c1ccccc1NC(=O)C1CCN(c2ncnc3sc(C)c(C)c23)CC1,–,–,–,–,–,–,·
CC1(C)CC(=O)C=C(c2ccc(COC(=O)C(c3ccccc3)c3ccccc3)cc2)C1=O,–,–,–,–,–,·,·
CC(C)CC(=O)Nc1ncc([N+](=O)[O-])s1,–,–,–,–,–,–,·
COC(=O)[C@]1(C)CCC[C@@]2(C)C3CC[C@@]4(C)C[C@]3(CCC21)CC(=O)N4C (some centres undefined),–,–,–,–,–,–,·
CC(C)C[C@@H](CN1CCCC1CN1C(=S)NC[C@@H]1Cc1ccc(O)cc1)N1C[C@H](Cc2ccc(O)cc2)N(CC2CCCCC2)C1=S (some centres undefined),93,–,59,–,–,–,60
CC(=O)Nc1ccc(/C=C/c2nc3ccccc3o2)cc1,–,–,–,–,–,–,·
COc1ccc(/C=N/n2c(=O)[nH]c3c([nH]c4ccc(Br)cc43)c2=O)cc1CN1CCOCC1,–,–,–,–,–,–,·
CCNC(=O)C1(C)CCCN1Cc1c(F)cccc1F (centres undefined),–,·,–,–,–,·,·
CCNC(=O)C1CCCN(C(=O)c2cc(F)cc(F)c2)CC1 (centres undefined),–,·,–,–,–,·,·

# Screens deposited in PubChem by several laboratories.
